Source: PubChem BioAssay AID493231 (Broad Institute, 2011)
Results with a measured potency or affinity are listed apart. Activity calls are given as the source filed them. No rule for the calls is given here.

molecular target: Acyl-homoserine lactone acylase PvdQ (Pseudomonas aeruginosa (strain ATCC 15692 / DSM 22644 / CIP 104116 / JCM 14847 / LMG 12228 / 1C / PRS 101 / PAO1)) (UniProt Q9I194); assay: PvdQ acylase enzyme activity blockers – biochemical, fluorescence, plate reader and imaging, cherry-picks, dose response (AID 493231); conditions: purified PvdQ acylase, fluorogenic substrate; series mostly up to 10 µM;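 also: more negative values mean stronger inhibition of the acylase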
Sequence (Q9I194 whole entry, looked up): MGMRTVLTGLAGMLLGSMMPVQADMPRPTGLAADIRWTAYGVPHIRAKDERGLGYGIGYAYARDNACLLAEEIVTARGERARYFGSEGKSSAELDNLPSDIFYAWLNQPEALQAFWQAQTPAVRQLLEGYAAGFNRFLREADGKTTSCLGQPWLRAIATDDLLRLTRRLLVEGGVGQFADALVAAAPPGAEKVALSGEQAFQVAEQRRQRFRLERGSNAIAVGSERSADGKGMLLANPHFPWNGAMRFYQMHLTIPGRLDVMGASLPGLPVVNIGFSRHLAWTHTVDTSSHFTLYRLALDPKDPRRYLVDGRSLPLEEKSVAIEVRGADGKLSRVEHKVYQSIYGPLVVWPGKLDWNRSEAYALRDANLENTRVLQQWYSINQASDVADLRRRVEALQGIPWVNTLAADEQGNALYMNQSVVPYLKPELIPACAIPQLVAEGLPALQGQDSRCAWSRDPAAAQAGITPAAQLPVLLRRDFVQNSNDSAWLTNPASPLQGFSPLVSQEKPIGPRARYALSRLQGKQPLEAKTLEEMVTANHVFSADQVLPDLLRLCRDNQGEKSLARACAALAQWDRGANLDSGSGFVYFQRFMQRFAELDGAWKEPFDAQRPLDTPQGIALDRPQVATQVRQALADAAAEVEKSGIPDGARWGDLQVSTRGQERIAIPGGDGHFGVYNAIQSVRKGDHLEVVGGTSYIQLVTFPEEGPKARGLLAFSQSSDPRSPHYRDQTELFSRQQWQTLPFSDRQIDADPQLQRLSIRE

outcome, inactive:
CN(CC1CCCN(CCc2ccc(F)cc2)C1)C(=O)CCC(F)(F)F (centres undefined), Clc1ccc2nc3c4ccccc4cnn3c2c1, CCN(c1ccccc1)S(=O)(=O)c1cc(C(=O)Nc2ccccc2Cl)ccc1F, NC(=O)COC(=O)c1ccc(-c2ccccc2)cc1, CCOc1ccc(NC(=O)NCc2cccn2C)cc1, CCOC(=O)c1[nH]c2c(c1C)C(=O)CC(c1ccco1)C2 (centres undefined), CCCc1nc2sc3ccccc3c(=O)c2c(=O)n1Cc1ccccc1, O=C1CC(c2ccccc2)Cc2nc(NC3CC3)ncc21 (centres undefined), CCOc1ccccc1-c1cc(-c2n[nH]c(=S)n2CC)c2ccccc2n1, CCOC(=O)Nc1ccc2nc(N3CCCCCC3)sc2c1, COCCCNC(=O)CC1C[C@H](C(=O)N2CCCCC2)[C@@]2(CCc3ccccc3)c3[nH]c4ccc(OC)cc4c3CCN2C1=O (some centres undefined), CC(=O)N/N=C/c1c(C)[nH]n(-c2ccccc2)c1=O, O=C(CCc1ccccc1)Nc1ccc2c(c1)OCO2, O=C1N(c2ccccc2)C[C@@H]2C[C@@H](c3cc4ccccc4o3)N3CCC[C@@]123, CN(C)C(=O)Nc1ccccc1, COc1cccc(Nc2nc(Nc3ccc(Cl)c(C(=O)O)c3)nc(C)c2[N+](=O)[O-])c1, COc1cc(NC(=S)NC2CC(C)(C)NC(C)(C)C2)cc(OC)c1, O=[N+]([O-])c1nn(-c2ccc(Cl)cc2)n(O)c1=NCc1ccccc1, CN(c1ccc(C(=O)Nc2ccc3c(c2)OCCO3)cc1)S(C)(=O)=O
